# Experimental data reported in PubChem BioAssay (Tox21).
# Inconclusive results are not listed. Entries that show only a call come without a potency. Values without a mark were called inactive. Calls of active or inactive are those of the source. Unless noted, calls follow the shape of the dose curve; as a rule, active = well fitted curve in the direction sought with a large enough effect in the repeat runs; inconclusive = weak or mixed curves; inactive = no such curve, though single readings can be large; an effect the other way counts as inactive or inconclusive.
# Key:
# [1] = qHTS assay to identify aromatase inhibitors - cell viability counter screen (AID 743084);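 also: cells stimulated with testosterone during compound exposure; nearly all actives have a fitted effect of over 55% in size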
# [2] = molecular target: Aryl hydrocarbon receptor (Homo sapiens) (UniProt P35869); experiment: qHTS assay to identify small molecule that activate the aryl hydrocarbon receptor (AhR) signaling pathway (AID 743085); also: nearly all actives have a fitted effect of over 15% in size; also: potency is read from the fitted curve at half-maximal effect;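 as to activation: HG2L7.5c1 human HepG2 liver cells with stably integrated DRE-driven firefly reporter; series mostly up to about 70 µM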
# In short: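 Compounds were tested in HepG2 hepatocellular carcinoma cells harbouring a stably integrated luciferase gene under control of 20 DREs. Increased reporter signal after 24 h treatment at 37C was taken as AhR activation.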
# [3] = qHTS assay to identify small molecule that activate the aryl hydrocarbon receptor (AhR) signaling pathway - cell viability counter screen (AID 743086);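 also: HepG2 liver cells carrying the AhR DRE luciferase reporter; series mostly up to about 70 µM; nearly all actives have a fitted effect of over 45% in size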
# In short: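 HepG2-AhR-luc (HG2L7.5c1) cells, 4000/well, were preincubated 5 h at 37C, exposed to compound in qHTS format for 24 hr at 37C, then given CellTiter-Fluor for 30 min; viability was read as fluorescence in the reporter wells.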
# [4] = qHTS assay to identify small molecule antagonists of the peroxisome proliferator-activated receptor gamma (PPARg) signaling pathway - cell viability counter screen (AID 743194); also: nearly all actives have a fitted effect of over 55% in size; also: potency is read from the fitted curve at half-maximal effect
# In short: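 PPARg-UAS-bla HEK293H cells were plated, rested 5 h at 37 C, then treated with compounds plus rosiglitazone (50 nM final) for 17 h at 37 C; viability was then read by CellTiter-Glo luminescence after 30 min at room temperature.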
# [5] = qHTS assay for small molecule agonists of the antioxidant response element (ARE) signaling pathway - cell viability counter screen (AID 743203; calls by dose curve; also: nearly all actives have a fitted effect of over 55% in size)
# In short: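 Cells (ARE-bla HepG2, 2,000/well) receive DMSO-dissolved compounds after a 5 hrs rest. Plates incubate 16 hrs at 37C/5% CO2. CellTiter-Glo luminescence is then recorded after 30 min at room temperature.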
# [6] = qHTS assay for small molecule activators of the heat shock response signaling pathway - cell viability counter screen (AID 743209); also: nearly all actives have a fitted effect of over 50% in size
# In short: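 Quantitative HTS format, Tox21 10K library. HeLa cells carrying an HSE-driven beta-lactamase reporter were treated 5 h at 37 C, then assessed for viability by CellTiter-Glo luminescence.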
# [7] = qHTS assay for small molecule activators of the heat shock response signaling pathway (AID 743210; active = well fitted activation curve with a large enough effect in the signal ratio in the repeat runs, with a control signal flat, not every such curve was filed as active; the % refers to the signal ratio; also: potency is read from the fitted curve at half-maximal effect;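 as to activation: HeLa cells with beta-lactamase reporter driven by heat shock elements; series mostly up to about 63 µM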)
# In short: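 Reporter gene assay: HeLa cells stably bearing an HSE-bla construct, compound treatment 5 h at 37 C, LiveBLAzer substrate 2.5 h at RT, fluorescence intensity.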
# [8] = qHTS assay to identify small molecule agonists of the peroxisome proliferator-activated receptor delta (PPARd) signaling pathway - cell viability counter screen (AID 743211); also: nearly all actives have a fitted effect of over 55% in size; also: potency is read from the fitted curve at half-maximal effect
# In short: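 Counter screen for cytotoxicity run in parallel with the PPARd reporter screen. Beta-lactamase reporter HEK293H cells exposed to compounds 17 h; ATP-based CellTiter-Glo luminescence quantified viability.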
# [9] = qHTS assay to identify small molecule antagonists of the peroxisome proliferator-activated receptor delta (PPARd) signaling pathway - cell viability counter screen (AID 743213); also: nearly all actives have a fitted effect of over 50% in size; also: potency is read from the fitted curve at half-maximal effect
# In short: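 Luminescence from CellTiter-Glo, added after the bla read and incubated 30 min at room temperature, gives viability of HEK293H PPARd-bla cells exposed to compounds for 17 h at 37 C with 300 nM L165041.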
# [10] = molecular target: Bile acid receptor (Homo sapiens) (UniProt Q96RI1); experiment: qHTS assay to identify small molecule agonists of the farnesoid-X-receptor (FXR) signaling pathway (AID 743220; active = well fitted activation curve with a large enough effect in the signal ratio in the repeat runs, not every such curve was filed as active; the % refers to the signal ratio)
# In short: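 Beta-lactamase reporter under UAS control in GeneBLAzer FXR HEK 293T cells (5000/well) measured with LiveBLAzer FRET substrate after 2 h at room temperature. Compound exposure lasted 16 h at 37C.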
# [11] = qHTS assay to identify small molecule antagonists of the farnesoid-X-receptor (FXR) signaling pathway - cell viability counter screen (AID 743221; active = well fitted cell-killing curve with a large enough effect in the repeat runs, not every such curve was filed as active; also: nearly all actives have a fitted effect of over 50% in size; also: potency is read from the fitted curve at half-maximal effect)
# In short: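 Multiplexed counter screen: viability of FXR-bla HEK 293T cells under agonist stimulation by chenodeoxycholic acid (50 uM, final) and test compound for 16 h at 37 C, measured by CellTiter-Glo luminescence in the reporter wells.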
# [12] = molecular target: Vitamin D3 receptor (Homo sapiens) (UniProt P11473); experiment: qHTS assay to identify small molecule antagonists of the vitamin D receptor (VDR) signaling pathway (AID 743223; active = well fitted inhibition curve with a large enough effect in the signal ratio in the repeat runs, not every such curve was filed as active; the % refers to the signal ratio)
# In short: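 Cells carrying a VDR-driven beta-lactamase reporter (VDR-bla) were co-treated with compound and 3 nM final 1alpha,25-dihydroxyvitamin D3 for 16 h at 37C; reporter activity was measured as FRET substrate fluorescence after 2 h at room temperature.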
# [13] = molecular target: Peroxisome proliferator-activated receptor delta (Homo sapiens) (UniProt Q03181); experiment: qHTS assay to identify small molecule agonists of the peroxisome proliferator-activated receptor delta (PPARd) signaling pathway (AID 743212; calls by dose curve)
# In short: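 A PPARd-bla HEK293H line with beta-lactamase under an Upstream Activator Sequence is treated with compounds at 37 C. Substrate loading for 2 h at room temperature precedes the fluorescence measurement.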
# [14] = molecular target: Peroxisome proliferator-activated receptor delta (Homo sapiens) (UniProt Q03181); experiment: qHTS assay to identify small molecule antagonists of the peroxisome proliferator-activated receptor delta (PPARd) signaling pathway (AID 743215; active = well fitted inhibition curve with a large enough effect in the signal ratio in the repeat runs, not every such curve was filed as active; the % refers to the signal ratio;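 also: cells stimulated with agonist L165041 at 300 nM final during compound exposure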; also: potency is read from the fitted curve at half-maximal effect)
# In short: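 Antagonist-mode beta-lactamase reporter screen: HEK293H cells with UAS-bla under PPARd control, stimulated by 300 nM L165041 (final) alongside test compound for 17 h at 37 C, then FRET fluorescence after 2 h substrate incubation.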
# [15] = qHTS assay to identify small molecule agonists of the farnesoid-X-receptor (FXR) signaling pathway - cell viability counter screen (AID 743218); also: nearly all actives have a fitted effect of over 45% in size; also: potency is read from the fitted curve at half-maximal effect
# In short: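 In GeneBLAzer FXR-UAS-bla HEK 293T cells, compounds act for 16 h at 37 C. Cell viability is then scored in the reporter wells by CellTiter-Glo, 30 min at RT, luminescence.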
# [16] = qHTS assay for small molecule agonists of the antioxidant response element (ARE) signaling pathway (AID 743202; active = well fitted activation curve with a large enough effect in the signal ratio in the repeat runs, not every such curve was filed as active; the % refers to the signal ratio; also: potency is read from the fitted curve at half-maximal effect)
# In short: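 Compounds delivered in DMSO to ARE-bla HepG2 cells (2,000 cells/well, pre-incubated 5 h) and left 16 h at 37 C. LiveBLAzer B/G FRET substrate then added for 2 h at RT before fluorescence reading.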
# [17] = molecular target: Bile acid receptor (Homo sapiens) (UniProt Q96RI1); experiment: qHTS assay to identify small molecule antagonists of the farnesoid-X-receptor (FXR) signaling pathway (AID 743217; active = well fitted inhibition curve with a large enough effect in the signal ratio in the repeat runs, not every such curve was filed as active; the % refers to the signal ratio)
# In short: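 Beta-lactamase reporter under UAS control in HEK 293T cells; compound exposure 16 h at 37 °C in the presence of chenodeoxycholic acid (50 uM final); signal from B/G FRET substrate after 2 h at room temperature.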
# [18] = molecular target: Vitamin D3 receptor (Homo sapiens) (UniProt P11473); experiment: qHTS assay to identify small molecule agonists of the vitamin D receptor (VDR) signaling pathway (AID 743222; calls by dose curve)
# In short: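 Agonist activity measured in VDR-bla reporter cells. Exposure 16 h, 37C, 5% CO2; detection by B/G FRET substrate, 2 h RT.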
# [19] = molecular target: Peroxisome proliferator-activated receptor gamma (Homo sapiens) (UniProt P37231); experiment: qHTS assay to identify small molecule agonists of the peroxisome proliferator-activated receptor gamma (PPARg) signaling pathway (AID 743094; active = well fitted activation curve with a large enough effect in the signal ratio in the repeat runs, not every such curve was filed as active; the % refers to the signal ratio)
# In short: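 Stably transfected HEK293H cells (GeneBLAzer PPARg UAS-bla) were incubated with test substances for 17 h at 37C after a 5 h pre-incubation; beta-lactamase activity was then detected by FRET substrate fluorescence.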
# [20] = molecular target: Peroxisome proliferator-activated receptor gamma (Homo sapiens) (UniProt P37231); experiment: qHTS assay to identify small molecule antagonists of the peroxisome proliferator-activated receptor gamma (PPARg) signaling pathway (AID 743191; calls by dose curve; also: nearly all actives have a fitted effect of over 30% in size; also: potency is read from the fitted curve at half-maximal effect)
# In short: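 GeneBLAzer PPARg UAS-bla HEK293H cells carrying a UAS-driven beta-lactamase reporter were plated at 3000 cells/well, preincubated 5 h at 37C, then given compound for 17 h at 37C; LiveBLAzer B/G FRET substrate was read after 1 h at room temperature.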
# Chain of Peroxisome proliferator-activated receptor gamma (Homo sapiens) (P37231 whole entry, looked up): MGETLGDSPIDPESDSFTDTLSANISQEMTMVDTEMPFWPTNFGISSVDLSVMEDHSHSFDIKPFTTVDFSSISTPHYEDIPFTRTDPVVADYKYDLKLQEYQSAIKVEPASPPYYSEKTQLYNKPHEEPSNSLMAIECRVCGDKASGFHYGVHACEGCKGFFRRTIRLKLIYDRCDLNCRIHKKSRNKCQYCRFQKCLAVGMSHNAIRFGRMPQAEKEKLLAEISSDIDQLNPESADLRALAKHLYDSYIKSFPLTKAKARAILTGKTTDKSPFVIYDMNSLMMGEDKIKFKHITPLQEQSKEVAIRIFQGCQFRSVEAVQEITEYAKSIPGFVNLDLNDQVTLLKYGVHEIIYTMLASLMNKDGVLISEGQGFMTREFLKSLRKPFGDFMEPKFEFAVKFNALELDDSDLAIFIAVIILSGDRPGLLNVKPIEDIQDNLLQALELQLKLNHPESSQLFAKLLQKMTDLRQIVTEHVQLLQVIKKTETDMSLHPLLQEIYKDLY
# Chain of Aryl hydrocarbon receptor (Homo sapiens) (P35869 whole entry, looked up): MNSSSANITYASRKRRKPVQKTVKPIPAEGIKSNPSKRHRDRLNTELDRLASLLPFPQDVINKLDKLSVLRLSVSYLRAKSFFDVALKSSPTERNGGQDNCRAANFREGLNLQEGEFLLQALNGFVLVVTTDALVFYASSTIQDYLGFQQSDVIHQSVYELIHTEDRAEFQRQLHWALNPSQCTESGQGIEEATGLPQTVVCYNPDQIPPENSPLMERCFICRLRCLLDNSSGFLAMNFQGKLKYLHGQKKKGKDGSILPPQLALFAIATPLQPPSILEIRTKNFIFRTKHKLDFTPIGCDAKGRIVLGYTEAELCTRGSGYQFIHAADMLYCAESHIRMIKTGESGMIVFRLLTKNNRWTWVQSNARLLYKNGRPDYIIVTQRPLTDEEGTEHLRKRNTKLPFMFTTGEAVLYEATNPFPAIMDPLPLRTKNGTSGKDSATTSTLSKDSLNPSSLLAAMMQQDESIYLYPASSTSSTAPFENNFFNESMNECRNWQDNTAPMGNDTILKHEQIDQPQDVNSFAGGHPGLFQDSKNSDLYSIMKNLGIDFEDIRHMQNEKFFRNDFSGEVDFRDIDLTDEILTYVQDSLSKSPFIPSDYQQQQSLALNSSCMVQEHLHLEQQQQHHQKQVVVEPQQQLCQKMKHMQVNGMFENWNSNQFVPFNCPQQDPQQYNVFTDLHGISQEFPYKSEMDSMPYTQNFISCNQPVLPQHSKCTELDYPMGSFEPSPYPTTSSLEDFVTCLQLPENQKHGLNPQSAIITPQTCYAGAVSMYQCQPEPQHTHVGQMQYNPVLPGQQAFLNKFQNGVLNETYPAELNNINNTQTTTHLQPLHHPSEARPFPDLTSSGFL
# Chain of Peroxisome proliferator-activated receptor delta (Homo sapiens) (Q03181 whole entry, looked up): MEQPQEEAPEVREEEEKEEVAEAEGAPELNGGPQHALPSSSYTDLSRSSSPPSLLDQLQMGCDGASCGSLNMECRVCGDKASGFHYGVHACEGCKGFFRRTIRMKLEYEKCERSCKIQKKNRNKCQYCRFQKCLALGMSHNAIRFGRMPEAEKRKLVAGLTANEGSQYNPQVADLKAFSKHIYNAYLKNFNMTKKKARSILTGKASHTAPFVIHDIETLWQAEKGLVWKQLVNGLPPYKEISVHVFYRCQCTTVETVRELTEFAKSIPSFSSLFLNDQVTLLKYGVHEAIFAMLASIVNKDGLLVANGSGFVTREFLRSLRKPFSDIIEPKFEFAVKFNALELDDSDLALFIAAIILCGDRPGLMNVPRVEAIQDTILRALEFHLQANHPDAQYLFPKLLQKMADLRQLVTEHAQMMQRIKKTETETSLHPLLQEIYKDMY
# Chain of Bile acid receptor (Homo sapiens) (Q96RI1 whole entry, looked up): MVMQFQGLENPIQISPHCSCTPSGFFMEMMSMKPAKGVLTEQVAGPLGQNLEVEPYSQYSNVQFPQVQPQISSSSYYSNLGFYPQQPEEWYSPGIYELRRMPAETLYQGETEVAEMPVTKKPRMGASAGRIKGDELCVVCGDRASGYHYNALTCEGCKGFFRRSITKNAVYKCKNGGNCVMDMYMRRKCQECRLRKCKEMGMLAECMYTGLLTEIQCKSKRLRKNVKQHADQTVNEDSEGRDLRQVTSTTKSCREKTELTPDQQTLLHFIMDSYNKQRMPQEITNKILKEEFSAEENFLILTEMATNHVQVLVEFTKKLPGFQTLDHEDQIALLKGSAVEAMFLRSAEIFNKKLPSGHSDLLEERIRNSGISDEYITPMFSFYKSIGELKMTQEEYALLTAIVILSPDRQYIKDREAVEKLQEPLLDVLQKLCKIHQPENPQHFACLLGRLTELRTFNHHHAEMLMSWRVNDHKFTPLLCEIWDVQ
# Chain of Vitamin D3 receptor (Homo sapiens) (P11473 whole entry, looked up): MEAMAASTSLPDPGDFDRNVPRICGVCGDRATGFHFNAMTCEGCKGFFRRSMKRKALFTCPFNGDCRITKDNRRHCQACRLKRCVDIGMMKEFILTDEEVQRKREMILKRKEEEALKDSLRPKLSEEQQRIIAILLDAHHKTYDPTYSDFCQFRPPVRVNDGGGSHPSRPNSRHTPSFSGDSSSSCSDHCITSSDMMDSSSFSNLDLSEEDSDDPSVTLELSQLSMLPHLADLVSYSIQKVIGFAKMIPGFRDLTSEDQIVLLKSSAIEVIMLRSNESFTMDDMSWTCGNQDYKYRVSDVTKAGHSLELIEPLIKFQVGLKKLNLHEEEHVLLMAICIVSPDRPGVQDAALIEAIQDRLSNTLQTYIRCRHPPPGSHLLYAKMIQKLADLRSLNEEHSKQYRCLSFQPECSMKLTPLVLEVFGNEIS
Compound,Potency [1],Potency [2],Potency [3],Potency [4],Potency [5],Potency [6],Potency [7],Potency [8],Potency [9],Potency [10],Potency [11],outcome [12],Potency [13],Potency [14],Potency [15],Potency [16],Potency [17],outcome [18],Potency [19],Potency [20]
CCCCCCCCCCOS(=O)(=O)O,inactive,inactive,inactive,inactive,inactive,inactive,inactive,inactive,inactive,inactive,inactive,inactive,,,,,,,,
O=C(O)Cc1ccc(-c2ccccc2)cc1,inactive,inactive,inactive,,inactive,inactive,inactive,,inactive,,inactive,inactive,inactive,inactive,inactive,,,,,
C[N+](C)(C)CCOC(N)=O,inactive,inactive,inactive,inactive,inactive,inactive,inactive,inactive,inactive,inactive,,inactive,inactive,inactive,inactive,inactive,inactive,inactive,,
CC(C)(C)C(=O)C(Oc1ccc(Cl)cc1)n1ccnc1 (configuration not stated),inactive,23.7 µM (active),inactive,inactive,inactive,inactive,,inactive,inactive,inactive,inactive,,inactive,inactive,inactive,inactive,,,,
COCc1c(C(C)C)nc(C(C)C)c(/C=C/[C@@H](O)C[C@@H](O)CC(=O)O)c1-c1ccc(F)cc1,inactive,inactive,inactive,inactive,inactive,inactive,inactive,inactive,,,,,inactive,,inactive,,,inactive,,
CNCCCC1c2ccccc2C=Cc2ccccc21,inactive,inactive,inactive,inactive,inactive,inactive,inactive,10.6 µM (active),23.7 µM (active),,,inactive,,,,,,,,
CC[C@@H]([C@H](C)O)n1ncn(-c2ccc(N3CCN(c4ccc(OC[C@@H]5CO[C@@](Cn6cncn6)(c6ccc(F)cc6F)C5)cc4)CC3)cc2)c1=O,inactive,inactive,,29.8 µM (active),inactive,inactive,inactive,,,,29.8 µM (active),inactive,,,29.8 µM (active),10.6 µM (active),,inactive,inactive,
C[C@@H]1C[C@H]2[C@@H]3CCC4=CC(=O)C=C[C@]4(C)[C@@]3(F)[C@@H](O)C[C@]2(C)[C@@]1(O)C(=O)CO,inactive,inactive,inactive,inactive,inactive,,inactive,inactive,inactive,,inactive,,inactive,,,,,,,
Cc1nc2ccccc2s1,inactive,inactive,,inactive,inactive,inactive,,inactive,,,inactive,,inactive,inactive,,inactive,,inactive,inactive,
C[N+]1(C)CCC(=C(c2ccccc2)c2ccccc2)CC1,inactive,inactive,inactive,inactive,inactive,inactive,,inactive,inactive,inactive,,inactive,,,inactive,,inactive,inactive,,
C(=C\c1ccccc1)/CN1CCN(C(c2ccccc2)c2ccccc2)CC1,inactive,inactive,inactive,,inactive,inactive,,29.8 µM (active),,inactive,inactive,inactive,,,,,,inactive,,
CCCCN(CCCC)C(=S)SSC(=S)N(CCCC)CCCC,inactive,inactive,inactive,inactive,,inactive,1.37 µM (active),,,,inactive,inactive,inactive,21.7 µM (active),,,,,,24.3 µM (active)
C/C=C(\C)C(=O)OCCC(C)CCC=C(C)C (configuration not stated),inactive,inactive,inactive,inactive,,,inactive,inactive,,inactive,inactive,inactive,,,,,,,,
CCOc1cc(N)c(Cl)cc1C(=O)NCC1CN(Cc2ccc(F)cc2)CCO1 (configuration not stated),inactive,0.266 µM (active),inactive,inactive,,,inactive,inactive,inactive,inactive,inactive,inactive,inactive,inactive,,,,,,
O=C(CS)OCCOC(=O)CS,inactive,inactive,,inactive,inactive,inactive,inactive,inactive,inactive,inactive,,inactive,inactive,,inactive,inactive,inactive,inactive,inactive,
CC(C)CCCC(=O)O,inactive,inactive,,inactive,inactive,inactive,inactive,inactive,inactive,inactive,inactive,,inactive,inactive,inactive,,,inactive,inactive,inactive
NC(=O)N(O)[C@@H]1COc2cc(OCc3ccccc3)ccc21,inactive,inactive,,inactive,inactive,,inactive,inactive,inactive,inactive,inactive,inactive,inactive,inactive,inactive,inactive,inactive,,inactive,inactive
CCOC(=O)c1ccccc1C,inactive,inactive,,inactive,,inactive,inactive,inactive,inactive,inactive,,,,,,,,,inactive,inactive
CCCCCC=CCC=CCCCCCCCC(=O)OCC,inactive,inactive,,inactive,inactive,,,,,inactive,inactive,inactive,,inactive,inactive,,inactive,inactive,inactive,29.8 µM (active)
Cc1ccc(/C=N/n2c(-c3ccccc3)csc2=S)cc1,inactive,10.6 µM (active),inactive,inactive,inactive,,,,,,inactive,inactive,inactive,,,,,inactive,,13.3 µM (active)
